Assay results from PubChem BioAssay AID1159580 (chemical genetic matrix, 2015).
Among all 5,500 compounds or so, about 2,000 (36%) were called active. Another 18% or so got no clear call; they are omitted. Cut-off read from the data, not from the text of the source: active = normalized growth mostly below about 0.91 (no sharp cut-off); inconclusive = no clear call, values can overlap the other calls; inactive = mostly above about 0.92. This is one part of the list.

Test: chemical genetic growth profiling, strain panel (AID 1159580);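 note: tested at 20 µM; growth read once vehicle control cultures reached saturation at 30 °C; 1 = growth at the plate median or of vehicle wells; lower values mean less growth of the strain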
Conditions: growth OD

Measured: normalized growth

C=CCCCCCCCCCCCC(O)CC(O)CO (centres undefined)
inactive: S. cerevisiae deletion strains, locus YJR043C, strain POL32, stronger effect = lower value 0.952 | S. cerevisiae deletion strains, locus YJR075W, strain HOC1, stronger effect = lower value 0.896 | S. cerevisiae deletion strains, locus YKL068W, stronger effect = lower value 0.995 | S. cerevisiae deletion strains, locus YKL085W, strain MDH1 (second series), stronger effect = lower value 0.96 | S. cerevisiae deletion strains, locus YKL085W, strain MDH1, stronger effect = lower value 0.96 | S. cerevisiae deletion strains, locus YKL160W, strain elf1, stronger effect = lower value 0.989 | S. cerevisiae deletion strains, locus YKL190W, strain CNB1, stronger effect = lower value 0.947 | S. cerevisiae deletion strains, locus YKR026C, strain gcn3, stronger effect = lower value 0.988 | S. cerevisiae deletion strains, locus YKR091W, strain srl3, stronger effect = lower value 0.995 | S. cerevisiae deletion strains, locus YLL001W, strain dnm1, stronger effect = lower value 0.976 | S. cerevisiae deletion strains, locus YLL026W, stronger effect = lower value 0.997 | S. cerevisiae deletion strains, locus YLL041C, strain sdh2, stronger effect = lower value 0.998 | S. cerevisiae deletion strains, locus YLR027C, strain aat2, stronger effect = lower value 0.999 | S. cerevisiae deletion strains, locus YLR039C, strain RIC1, stronger effect = lower value 0.996 | S. cerevisiae deletion strains, locus YLR058C, strain SHM2, stronger effect = lower value 0.944 | S. cerevisiae deletion strains, locus YLR102C, strain apc9, stronger effect = lower value 0.99 | S. cerevisiae deletion strains, locus YLR221C, strain rsa3, stronger effect = lower value 0.998 | S. cerevisiae deletion strains, locus YLR258W, strain gsy2, stronger effect = lower value 1.01 | S. cerevisiae deletion strains, locus YLR262C, strain YPT6 (second series), stronger effect = lower value 1.01 | S. cerevisiae deletion strains, locus YLR262C, strain YPT6, stronger effect = lower value 0.959 | S. cerevisiae deletion strains, locus YLR268W, strain sec22, stronger effect = lower value 0.971 | S. cerevisiae deletion strains, locus YLR320W, strain mms22, stronger effect = lower value 0.985 | S. cerevisiae deletion strains, locus YLR342W, strain FKS1, stronger effect = lower value 1 | S. cerevisiae deletion strains, locus YLR357W, strain rsc2, stronger effect = lower value 0.975 | S. cerevisiae deletion strains, locus YLR370C, strain arc18, stronger effect = lower value 0.993 | S. cerevisiae deletion strains, locus YLR371W, strain rom2, stronger effect = lower value 0.952 | S. cerevisiae deletion strains, locus YLR384C, strain iki3, stronger effect = lower value 0.997 | S. cerevisiae deletion strains, locus YML016C, strain PPZ1, stronger effect = lower value 0.988 | S. cerevisiae deletion strains, locus YML120C, strain ndi1, stronger effect = lower value 0.995 | S. cerevisiae deletion strains, locus YML124C, strain tub3, stronger effect = lower value 0.991 | S. cerevisiae deletion strains, locus YMR058W, strain fet3, stronger effect = lower value 1.01 | S. cerevisiae deletion strains, locus YMR078C, strain ctf18, stronger effect = lower value 0.964 | S. cerevisiae deletion strains, locus YMR125W, strain sto1, stronger effect = lower value 0.979 | S. cerevisiae deletion strains, locus YMR129W, stronger effect = lower value 0.988 | S. cerevisiae deletion strains, locus YMR205C, strain PFK2, stronger effect = lower value 0.974 | S. cerevisiae deletion strains, locus YMR231W, strain pep5, stronger effect = lower value 0.995 | S. cerevisiae deletion strains, locus YMR263W, strain SAP30, stronger effect = lower value 0.955 | S. cerevisiae deletion strains, locus YMR307W, strain GAS1, stronger effect = lower value 0.792 | S. cerevisiae deletion strains, locus YNL067W, strain RPL9B, stronger effect = lower value 0.903 | S. cerevisiae deletion strains, locus YNL071W, strain lat1, stronger effect = lower value 0.989 | S. cerevisiae deletion strains, locus YNL128W, strain TEP1, stronger effect = lower value 0.924 | S. cerevisiae deletion strains, locus YNL153C, strain GIM3, stronger effect = lower value 0.979 | S. cerevisiae deletion strains, locus YNL209W, strain ssb2, stronger effect = lower value 1 | S. cerevisiae deletion strains, locus YNL248C, strain rpa49, stronger effect = lower value 0.993 | S. cerevisiae deletion strains, locus YNL250W, strain rad50, stronger effect = lower value 0.939 | S. cerevisiae deletion strains, locus YNL271C, strain bni1, stronger effect = lower value 0.953 | S. cerevisiae deletion strains, locus YNL322C, strain KRE1 (second series), stronger effect = lower value 0.981 | S. cerevisiae deletion strains, locus YNL322C, strain KRE1, stronger effect = lower value 0.979 | S. cerevisiae deletion strains, locus YNR049C, strain mso1, stronger effect = lower value 0.995 | S. cerevisiae deletion strains, locus YNR052C, strain pop2, stronger effect = lower value 0.946 | S. cerevisiae deletion strains, locus YOL006C, strain TOP1, stronger effect = lower value 0.808 | S. cerevisiae deletion strains, locus YOL012C, strain htz1 1.72 | S. cerevisiae deletion strains, locus YOR001W, strain rrp6, stronger effect = lower value 0.998 | S. cerevisiae deletion strains, locus YOR069W, strain VPS5, stronger effect = lower value 0.978 | S. cerevisiae deletion strains, locus YOR070C, strain gyp1, stronger effect = lower value 0.992 | S. cerevisiae deletion strains, locus YOR080W, strain dia2, stronger effect = lower value 0.998 | S. cerevisiae deletion strains, locus YOR083W, strain WHI5, stronger effect = lower value 0.965 | S. cerevisiae deletion strains, locus YOR106W, strain vam3, stronger effect = lower value 1.02 | S. cerevisiae deletion strains, locus YOR136W, strain idh2, stronger effect = lower value 0.935 | S. cerevisiae deletion strains, locus YOR144C, strain elg1, stronger effect = lower value 0.982 | S. cerevisiae deletion strains, locus YOR265W, strain rbl2, stronger effect = lower value 1 | S. cerevisiae deletion strains, locus YOR270C, strain vph1, stronger effect = lower value 1.01 | S. cerevisiae deletion strains, locus YOR290C, strain snf2, stronger effect = lower value 0.93 | S. cerevisiae deletion strains, locus YOR316C, strain cot1, stronger effect = lower value 0.977 | S. cerevisiae deletion strains, locus YPL051W, strain arl3, stronger effect = lower value 0.999 | S. cerevisiae deletion strains, locus YPL055C, strain LGE1, stronger effect = lower value 0.843 | S. cerevisiae deletion strains, locus YPL078C, strain atp4, stronger effect = lower value 0.986 | S. cerevisiae deletion strains, locus YPL106C, strain sse1, stronger effect = lower value 1.01 | S. cerevisiae deletion strains, locus YPL240C, strain hsp82, stronger effect = lower value 1 | S. cerevisiae deletion strains, locus YPL241C, strain CIN2, stronger effect = lower value 0.987 | S. cerevisiae deletion strains, locus YPR119W, strain clb2, stronger effect = lower value 0.989 | S. cerevisiae deletion strains, locus YPR141C, strain kar3, stronger effect = lower value 1 | S. cerevisiae deletion strains, locus YPR163C, strain tif3, stronger effect = lower value 0.95 | S. cerevisiae deletion strains, locus YPR167C, strain met16, stronger effect = lower value 0.964 | S. cerevisiae deletion strains, strain wtn01, stronger effect = lower value 0.904
active: S. cerevisiae deletion strains, locus YKL009W, strain mrt4, stronger effect = lower value 0.852 | S. cerevisiae deletion strains, locus YKR001C, strain vps1, stronger effect = lower value 0.839 | S. cerevisiae deletion strains, locus YLR330W, strain CHS5, stronger effect = lower value 0.917 | S. cerevisiae deletion strains, locus YLR342W, strain FKS1 (second series), stronger effect = lower value 0.756 | S. cerevisiae deletion strains, locus YLR418C, strain cdc73, stronger effect = lower value 0.759 | S. cerevisiae deletion strains, locus YML032C, strain rad52, stronger effect = lower value 0.869 | S. cerevisiae deletion strains, locus YMR223W, strain ubp8, stronger effect = lower value 0.858 | S. cerevisiae deletion strains, locus YNL233W, strain BNI4, stronger effect = lower value 0.834 | S. cerevisiae deletion strains, locus YNL298W, strain CLA4, stronger effect = lower value 0.907 | S. cerevisiae deletion strains, locus YNL307C, strain MCK1, stronger effect = lower value 0.499 | S. cerevisiae deletion strains, locus YOL147C, strain pex11, stronger effect = lower value 0.778 | S. cerevisiae deletion strains, locus YOR061W, strain CKA2, stronger effect = lower value 0.635 | S. cerevisiae deletion strains, locus YOR184W, strain ser1, stronger effect = lower value 0.719 | S. cerevisiae strains, strain wild type, stronger effect = lower value 0.861
